This is a sample that favours compounds with a hit; in the whole collection about 19% have one here.
IL-1B inflam inh: inhibitors of inflammasome signaling (IL-1 beta secretion); THP-1 LPS/ATP IL-1B secretion, AlphaLISA, 16 h; active compounds read low; activity change, % at 57.5 µM; 360,000 compounds, 4.7% hits; in the data active means activity change below about -50%; inconclusive means mostly about -30% to -49%
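Secreted IL-1B measured by AlphaLISA bead assay after 16 h compound exposure of THP-1 cells; compounds (final up to 57.5 uM) added 1 h before LPS (250 ng/mL) and ATP (1.25 mM) stimulation; lower signal means less secretion.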
HT1080 IDH1KD tx: kills HT-1080 cells with IDH1 knockdown. HT-1080 IDH1 knockdown viability, ATP luminescence, 48 h. Potency, µM (top dose mostly 46.1 µM), for the others: at the top dose activity, negative = toxicity, most hits filed as cytotoxic. 360,000 compounds, 2% hits;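 further: potency means the concentration at half of the fitted maximal effect; 0% = DMSO wells and -100% = cell-free medium wells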
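Viability of IDH1-knockdown HT-1080 fibrosarcoma cells was assessed by CellTiter-Glo after 48 h at 37 °C with titrated compound; concentration-effect curves were classified by fit quality and response size.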
TDP1 cell CPT: growth inhibition of DT40 Tdp1-/-;hTDP1 cells with camptothecin (screen for TDP1 inhibitors) | chicken DT40 Tdp1-/-;hTDP1 cells + 20 nM CPT, ATP luminescence, 48 h | Potency, µM (doses to about 46.2 µM), for inactives: top-dose activity change, negative = growth inhibition, hits mostly inhibitors | 420,000 compounds, 12% hits; further: potency means the concentration at half of the fitted maximal effect; nearly all actives have a fitted effect of over 55% in size
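Cell growth measured by CellTiter-Glo luminescence after a minimum 48 h, 37 C compound exposure with 20 nM CPT in Tdp1-knockout DT40 cells stably expressing hTDP1, seeded 400/well; qHTS titration format.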
uPA surface inh: cell surface uPA generation inhibition | AID 540303 | cell surface uPA generation assay, qHTS | Potency, µM (titrated, usually from 38.3 µM), for inactives: at the top dose activity change, negative = inhibition, usual class: inhibitors | 330,000 compounds, 0.31% hits; active means well fitted inhibition curve with a large enough effect; inconclusive means small, poorly fitted or top-dose-only effect; inactive means no such curve, though single readings can be large or run the other way; tested in mouse RAW 264.7 cells; further: potency means the concentration at half of the fitted maximal effect; nearly all actives have a fitted effect of over 55% in size
HT1080NT lethal: kills 2HG-producing HT-1080-NT fibrosarcoma cells | HT-1080-NT fibrosarcoma viability, CellTiter-Glo ATP luminescence, 48 h | Potency, µM (series often up to 46.1 µM), inactives show at the top dose activity, negative = less viability, most hits filed as cytotoxic | 360,000 compounds, 1.6% hits | AID 686970;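 further: NT is the 2HG producing partner of a matched IDH1 knockdown line; potency means the concentration at half of the fitted maximal effect; 0% = DMSO-treated cells and -100% = media-only wells without cells; nearly all actives have a fitted effect of over 55% in size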
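HT-1080-NT; 750 cells/well; 5% FBS RPMI; 48 h compound, 37 degrees C; CellTiter-Glo luminescence; curve fitting and curve-class assignment.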
TDP1 cell noCPT: qHTS for Inhibitors of human tyrosyl-DNA phosphodiesterase 1 (TDP1): qHTS in cells in absence of CPT | 420,000 compounds, 15% hits | DT40 Tdp1-/- hTDP1 cells, no CPT, ATP luminescence, 48 h | Potency, µM (series often up to 46.2 µM), for inactives: top-dose activity change, negative = growth inhibition, usual class: inhibitors; further: potency means the concentration at half of the fitted maximal effect; nearly all actives have a fitted effect of over 55% in size
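Cells were dispensed at 400 per well, compounds added by pin tool, plates incubated ≥48 hr at 37 °C, then CellTiter-Glo added for 30 min at room temperature before luminescence reading. Line: DT40 Tdp1-/- complemented with hTDP1; camptothecin omitted.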
* = called active by the depositor; u = inconclusive; x = no result given; [ ] = dose if it differs, or a comment. Unless noted, the call rests on the fitted dose curve; in most records, active means well fitted curve in the direction sought with a large enough effect; inconclusive means small, poorly fitted or top-dose-only effect, or another doubt; inactive means no such curve, though single readings can be large; an effect the other way counts as inactive or inconclusive. Unless noted, on the % scale 0 is the no-effect control and ±100 the full control effect.

SMILES | IL-1B inflam inh | HT1080 IDH1KD tx | TDP1 cell CPT | uPA surface inh | HT1080NT lethal | TDP1 cell noCPT
OC(c1ccc(F)cc1)c1nc(-c2ccncc2)cs1 (stereo not drawn) | 61 | u | 7.3µM* | x | -14% | 7.3µM*
Cc1cc(C(=O)COC(=O)c2ccc(O)cc2O)c(C)n1-c1ccc(OC(F)F)cc1 | -3 | -20% | 21µM* | u | -7% | 7.3µM*
Cc1cc(NC(=O)CSc2ccc(-c3ccc(F)cc3)nn2)no1 | 64 | 1% | -2% | -1% | -2% | -11%
Cc1ccc(Cn2nnc3c(=O)[nH]c(C4CCN(S(=O)(=O)c5cc(C)ccc5C)CC4)nc32)cc1 | -12 | u | u | -7% | u | 23µM*
Cc1cccc(C)c1NC(=O)CN(C)S(=O)(=O)c1ccc2[nH]c3c(c2c1)CCCC3 | x | x | u | x | x | 21µM*
Cc1ccc(S(=O)(=O)CCC(=O)OCCOc2cccc(Br)c2)cc1 | 20 | -1% | 12% | 1% | -2% | -25%
CC(C)n1c(-c2ccc(N(C)C)cc2)nc2ccccc21 | -13 | 10%[9.24 µM] | 29µM* | -14% | -21% | 11µM*
COC[C@H]1CCCN1c1ccc2c(c1)O[C@@H](COCc1ccccc1)CN([C@@H](C)c1ccccc1)S2(=O)=O | 5 | -2% | 10µM* | x | 9% | 7.3µM*
Nc1nc(CSC(=S)N2CCN(c3ccccc3)CC2)nc(Nc2ccccc2)n1 | -14 | -16% | 23µM* | 17% | -8% | u
Fc1ccccc1COc1ccc(Br)cc1CNCC1CCCO1 (stereo not drawn) | u | -3% | u | -8% | -8% | 15µM*
O=C(CSc1nc2ccncc2[nH]1)Nc1ccccc1C(F)(F)F | 38 | 0% | u | -3% | -2% | 15µM*
O=C1C=C(NCc2ccc3c(c2)OCO3)CC(c2ccccc2)C1 (stereo not drawn) | 2 | u | u | -10% | -18% | 18µM*
CCN(c1ccccc1)S(=O)(=O)c1c(C)nc2scc(C)n2c1=O | x | x | 3% | x | x | -18%
N#CCCN1CCN(C(=O)c2c(N)no[n+]2[O-])CC1 | -5 | 12% | -5% | 13% | 4% | -12%
O=C(O)/C=C/c1ccc([N+](=O)[O-])o1 | -20 | -1% | -2% | -2% | 1% | -28%
COc1cc(C(C)=O)ccc1COc1ccc(C(=O)OCC(=O)NC(C)(C)C)cc1OC | 26 | 7% | u | 0% | 1% | u
COc1ccccc1C(=O)Nc1nc(C)cc(C)n1 | -2 | 17% | 4% | -1% | 22% | -4%
Clc1ccc2nc(COc3ccccc3)[nH]c2c1 | -23 | 8.2µM* | u | -11% | 13µM* | u
O=C(Cc1ccccc1)N/N=C/c1ccccn1 | -3 | u | -12% | -4% | -3% | -15%
COc1ccc(C(C)(O)c2nc(-c3cnc4ccccc4c3)cs2)cc1 (stereo not drawn) | 29 | -2% | u | x | -2% | u
COC(=O)/C=C/C(=O)Nc1ccc(O)c(Cl)c1 | -99* | -19% | u | -19% | -24% | u
CCOc1ccc2[nH]c(=O)c(CN(CCc3ccccc3)C(=O)c3cnccn3)cc2c1 | 0 | 0% | u | 3% | -1% | 16µM*
COc1ccc(Cl)cc1NC(=O)C(C)n1nnc2sc3c(c2c1=O)CCCC3 (stereo not drawn) | x | x | 21µM* | x | x | 13µM*
COc1ccccc1-c1nc(C#N)c(N2CCN(c3cccc(Cl)c3)CC2)o1 | -27 | -7% | u | x | 6%[9.24 µM] | u
CC(C)(C)c1ccc(C(=O)NC2(C(F)(F)F)C(=O)Nc3c2c(=O)[nH]c(=O)n3-c2ccccc2)cc1 (stereo not drawn) | x | x | 8% | x | x | 2%

Compound activity from PubChem.
